From PubChem BioAssay
An excerpt weighted towards active compounds, which were near 1% of everything screened.
TNFa cytotox = HUVEC cytotoxicity counter-screen, TNF alpha stimulated. HUVEC TNFalpha-stimulated, Hoechst cell count, imaging. hit rate 0.17% among 93,000. cell count reduction, % at 2 µM;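 active means cell count reduction exceeding the screen mean by over 5 SD, scaled to untreated wells per plate, cut at about 78% in these data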;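 further: cells counted after 24 h of TNF alpha exposure following the 1 h pretreatment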
cytoskel mod = modifiers of cytoskeleton assembly; HUVEC TNFa F-actin phalloidin imaging, high content; hit rate 0.18% among 91,000; AID 836; inhibition, % at 2 µM;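 active means inhibition above the batch mean plus 3 SD and confirmed as a hit by visual image inspection, cut at about 30% in these data, passing the limit was not always enough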
E-sel TNF inh = blocks E-selectin expression induced by TNF alpha. HUVEC TNFa-induced E-selectin immunofluorescence, high content. inhibition, % at 2 µM. hit rate 0.71% among 120,000. AID 1246;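 active means inhibition above the batch mean plus 3 SD, and confirmed as a hit on visual image review, cut at about 43% in these data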
VCAM1 TNFa inh = reduces TNF alpha induced VCAM1 expression in HUVEC. HUVEC TNFa-induced VCAM-1 immunofluorescence, high-content imaging. inhibition, % at 2 µM. hit rate 0.48% among 95,000. AID 802;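 active means inhibition above the batch mean plus 3 SD, with images confirmed as a hit by eye, cut at about 37% in these data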
Numbers stand for hits; n = inactive; u = inconclusive; x = no result shown.

SMILES	TNFa cytotox	cytoskel mod	E-sel TNF inh	VCAM1 TNFa inh
Cc1cc2ncn(CCC(=O)NC(C)(C)C)c2cc1C	x	x	n	x
Cn1c(NCCN2CCCCC2)cc(=O)n(C)c1=O	x	x	80.6	x
CC(C)NC(=O)[C@@H]1C[C@@]1(C)[C@@H](NC(=O)OCc1ccccc1)c1ccccc1	x	x	n	x
Nc1nnnn1/N=C/C=C/c1ccccc1	x	x	n	x
CCOC(=O)c1[nH]c(C)c(C(=O)c2ccc(C)cc2)c1C	n	n	n	48
CC(C)c1ccc(/C=C(\c2nc3ccccc3[nH]2)S(=O)(=O)c2ccccc2)cc1	x	x	n	x
CC(=O)Nc1nc(-c2ccc3c(c2)CCN3S(C)(=O)=O)cs1	x	x	n	x
C/C=C/Cn1c(N2CCCCCC2)nc2c1c(=O)[nH]c(=O)n2C	n	n	74	n
CCCC(C(=O)NC1CCCC1)N(CC1CCCO1)C(=O)c1snc(C(N)=O)c1N (stereo unspecified)	n	n	x	n
Cc1ccc(C(=O)OCC(=O)N2CCc3ccccc32)cc1	n	n	n	n
C=CCc1ccccc1OCC(O)CNC (stereo unspecified)	93.6	66.9	n	56.4
CCOC(=O)c1cnc2ccc(C)cc2c1Nc1ccc(N2CCOCC2)cc1	n	n	100	n
FC(F)(F)c1cnc2c(-c3ccccc3)n[nH]c2c1	x	x	67.8	x
O=C(NN1CCOCC1)c1cc(-c2ccc(Cl)c(Cl)c2)nc2ccccc12	x	x	n	x
CCC(C)Sc1nc(O)cc(=O)[nH]1 (stereo unspecified)	78	n	x	n
Cc1ccc(C(=O)NCC2CCCO2)cc1N1CCCC1=O (stereo unspecified)	n	n	66	n
CCc1ccc(NS(=O)(=O)c2cc(OC)ccc2OC)cc1	81	n	x	n
Cn1c(=O)c(=O)n(C)c2cc(S(=O)(=O)N3CCc4ccccc43)ccc21	n	n	57.2	n
COC(=O)Sc1nc(N2CCOCC2)c2c(c1C#N)CC(C)(C)OC2	n	n	x	41
CCOC(=O)c1ccc(Nc2cc(C)nc(N3CCOCC3)n2)cc1	n	n	67	n
Clc1cc(Sc2ccc(Br)cc2)nnc1-c1ccccc1	n	n	n	n
C=CCNC(=O)COC(=O)/C=C/c1cccs1	x	x	n	x
COc1ccc(C(=O)NCCNC(C)=O)cc1S(=O)(=O)NCc1ccc(Cl)cc1	n	n	57.1	n
CCOC(=O)C1=C(c2ccccc2)OC(N)=C(C#N)C1c1ccco1 (stereo unspecified)	n	n	n	69
Cc1n[nH]c(C)c1CCc1nc2c3ccccc3nc(SCC(N)=O)n2n1	n	n	x	n
SMILES	TNFa cytotox	cytoskel mod	E-sel TNF inh	VCAM1 TNFa inh
N=C1C(c2nc3ccccc3s2)=C(O)CN1Cc1ccco1	n	n	x	96
CCN(CC)CCNC(=O)CS(=O)Cc1nc(-c2ccccc2Cl)oc1C (stereo unspecified)	n	n	71	n
O=C(Oc1ccc(/C=N/O)cc1)c1ccccc1	n	n	n	n
COc1ccccc1N1CCN(S(=O)(=O)c2cc(C)sc2C)CC1	n	n	n	n
CC(C(=O)O)C1SC(=O)NC1=O (stereo unspecified)	n	n	70	n
COCCn1c(SCC(=O)Nc2cccc(C)n2)nnc1-c1ccco1	x	x	n	x
CS(=O)(=O)C1=NSC2=NC(=O)/C(=C\c3cccn3-c3ccc(Cl)cc3)C(=N)N21	x	x	100	x
Cc1ccc(-c2nnc(N3CCN(C(=O)CN4C(=O)c5ccccc5C4=O)CC3)c3ccccc23)cc1	n	n	100	n
CCNC(=O)NC(=O)CSc1nc2ccccc2n1CCOC	n	n	n	n
Cc1cc(C)c(C(=O)COC(=O)CCNS(=O)(=O)c2c(Cl)cccc2Cl)cc1C	x	x	n	x
C=CCn1c(=N)n(CC(=O)c2ccc(Br)s2)c2ccccc21	x	x	n	x
CCN(c1ccccc1)S(=O)(=O)c1ccc(C(=O)NCC(c2cccs2)N(C)C)cc1 (stereo unspecified)	x	x	n	x
N/C(CN1CCCC1=O)=N\OC(=O)c1ccccc1Cl	n	n	x	n
CCn1c(=O)cc(SCC(=O)N2CCN(C3CCCCC3)CC2)c2ccccc21	n	n	66.9	n
CCc1ccccc1Nc1nc(N)nc(CSCC(=O)Nc2ccc(C)c(C)c2)n1	x	x	n	x
Cc1cc2ncn(C(=O)N3CCCCCC3)c2cc1C	n	n	n	n
COC(=O)c1sccc1NC(=O)c1ccc(C)s1	n	n	n	n
O=S(=O)(c1cccc(-n2cnnn2)c1)N1CCOCC1	100	u	x	u
Nc1nc2c3ccccc3nc(Cc3ccccc3)n2n1	n	n	n	93.2
COC(=O)CCc1nc2ccccc2[nH]c1=O	n	n	n	n
O=C(Cn1cncn1)NCc1cccc2ccccc12	n	x	64	n
CC(OC(=O)c1cc(S(=O)(=O)N(C)c2ccccc2)ccc1Cl)C(=O)Nc1ccc2c(c1)OCCO2 (stereo unspecified)	x	x	n	x
COc1ccccc1NCC(=O)NNCC(=O)Nc1ccc(F)c(Cl)c1	x	x	n	x
O=C(c1ccccn1)N(c1ccccc1)C1(C(=O)NC2CCCCC2)CCCCC1	x	x	n	x
Nc1nnc(CCS(=O)(=O)c2ccc(Br)cc2)s1	x	x	n	x
SMILES	TNFa cytotox	cytoskel mod	E-sel TNF inh	VCAM1 TNFa inh
COc1ccc(-c2nc(CS(=O)CC(=O)NCc3cccnc3)c(C)o2)cc1 (stereo unspecified)	82	n	x	n
O=C(Oc1nsnc1N1CCOCC1)N1CCCCC1	n	n	n	n
CCN(CC)S(=O)(=O)c1ccc(OC)c(NC(=S)Nc2cccc(C)c2C)c1	x	x	n	x
O=C1C(=O)c2ccc(-c3ccccc3)cc2-c2ccccc21	n	n	n	64
CCOC(=O)CCc1nc2ccccc2[nH]c1=O	n	n	63	n
OC(c1ccc2c(c1)OCO2)c1nccc2ccccc12 (stereo unspecified)	n	n	72	n
COc1ccc(CCNc2nnc(Sc3nnnn3-c3ccccc3)s2)cc1OC	n	n	n	87
O=C(NCc1ccco1)C(=O)NCc1ccccc1Cl	x	x	n	x
CN(C)c1ccc(/C=N/NC(=O)c2sccc2-n2cccc2)cc1	x	x	n	x
COc1ccc(C2C(C(=O)Nc3cccnc3)=C(C)Nc3nc(-c4cccs4)nn32)cc1 (stereo unspecified)	n	n	100.0	n
CCC(C)NC(=O)CN1C(=O)NC2(CCc3ccccc3C2)C1=O (stereo unspecified)	x	x	n	x
CCn1c(N2CCN(C(=S)NCCc3ccccc3)CC2)nc2ccccc21	n	n	n	n
Cc1ccc(C)n1NC(=O)c1cccs1	n	n	99.9	n
CCc1ccc(-c2nc(CS(=O)CC(=O)NCc3cccnc3)c(C)o2)cc1 (stereo unspecified)	x	x	n	x
O=C(CN1CCN(Cc2ccccc2Cl)C1=O)NCc1ccco1	n	n	64	n
Cc1ccc(CNC(=O)CCc2nc3ccccc3c(=O)[nH]2)cc1	x	x	62	x
Cc1ccc(S(=O)(=O)Nc2ccc(NC(=O)Nc3ccc(F)cc3F)cc2)cc1	x	x	82.0	x
O=C(COC(=O)c1cc(-c2ccc(F)cc2)nc2ccccc12)NCC1CCCO1 (stereo unspecified)	x	x	n	x
COc1ccc(OCC2CNC(=O)O2)cc1 (stereo unspecified)	x	x	96.0	x
Cn1cc(Cl)c(C(=O)NNC(=S)NCc2ccco2)n1	x	x	73	x
O=C(CSc1nnc(CNc2ccc(F)cc2)o1)N1CCCc2ccccc21	x	x	63	x
